The values below come from PubChem BioAssay.

Values joined by “and” are separate entries in the source; they are usually repeats but may differ in a detail not shown here. Identical values can stand only once. Active and inactive are the calls of the source.

The nature of experiment [1]: E. coli DRC41 culture turbidity changes, primary screen, E. coli filamentation inducer project, strain DRC41, OD650, 48 h (AID 1152).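 Further: E. coli MC1000 strain DRC41 lacking acrAB efflux pump and sulA.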 Conditions: E. coli DRC41 (acrAB sulA), higher = more signal, called active from +8 up or from −8 down.
Experiment [2] in a line: small-molecule binders of probe aLefty1, primary screen, biochemical, small-molecule microarray, 635/667 nm fluorescence (AID 1153).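 Further: score merges spot fluorescence with signal-to-noise ratio from the scanned slide images.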 Conditions: higher = more signal.
The nature of experiment [3]: PSAC antagonists in infected red cells, primary screen, cell-based, P. falciparum Indochina, OD700, 1 h (AID 1154). The settings on record: P. falciparum Indochina infected RBC osmotic lysis, higher = more signal, called active from +8 up or from −8 down.
Experiment [4] in a line: PSAC antagonists in infected red cells, primary screen, cell-based, P. falciparum Indochina, OD700, 2 h (AID 1155).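 Further: lysis reports solute entry through the parasite surface anion channel PSAC; channel blockers reduce lysis of infected cells.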 Conditions: P. falciparum Indochina infected erythrocytes, osmotic lysis OD700; higher = more signal, called active from +8 up or from −8 down.
A short description of experiment [5]: osmotic lysis modulators in infected erythrocytes, primary screen, PSAC antagonist project, cell-based, P. falciparum Indochina, OD700, 3 h (AID 1156). Conditions: higher = more signal, called active from +8 up or from −8 down.
A short description of experiment [6]: PSAC antagonists in infected red cells, primary screen, cell-based, P. falciparum Indochina, OD700, 18 h (AID 1157). The settings on record: P. falciparum Indochina infected erythrocytes, osmotic lysis OD700, 18 h; higher = more signal, called active from +8 up or from −8 down.
A short description of experiment [7]: modulators of S6 phosphorylation in cells, primary screen, cell-based, A549, cytoblot, luminescence, serum-stimulated (AID 1158).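 Further: serum-stimulated A549 lung adenocarcinoma cells; signal is phosphorylated S6 detected by cytoblot immunostaining with HRP secondary.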 The settings on record: A549 phospho-S6 cytoblot, 5 h, higher = more signal.
Experiment [8] concerns the target NADPH oxidase 2 (Homo sapiens) (UniProt P04839). Put plainly: NOX2-dependent H2O2 signal modulators, primary screen, NOX inhibitor project, cell-based, HEK293-NOX2, PMA-stimulated, Amplex Red fluorescence (AID 1159). Further: test concentration not given here. Conditions: 45 min, higher = more signal, called active from +8 up or from −8 down.
The target in experiment [9] is NADPH oxidase 4 (Homo sapiens) (UniProt Q9NPH5). Description: NOX4-dependent H2O2 signal modulators, primary screen, NOX inhibitor project, cell-based, HEK293-NOX4, tetracycline-induced, Amplex Red fluorescence (AID 1160). Conditions: 45 min, higher = more signal, called active from +8 up or from −8 down.
Chain of NADPH oxidase 4 (Homo sapiens) (Q9NPH5 whole entry, looked up): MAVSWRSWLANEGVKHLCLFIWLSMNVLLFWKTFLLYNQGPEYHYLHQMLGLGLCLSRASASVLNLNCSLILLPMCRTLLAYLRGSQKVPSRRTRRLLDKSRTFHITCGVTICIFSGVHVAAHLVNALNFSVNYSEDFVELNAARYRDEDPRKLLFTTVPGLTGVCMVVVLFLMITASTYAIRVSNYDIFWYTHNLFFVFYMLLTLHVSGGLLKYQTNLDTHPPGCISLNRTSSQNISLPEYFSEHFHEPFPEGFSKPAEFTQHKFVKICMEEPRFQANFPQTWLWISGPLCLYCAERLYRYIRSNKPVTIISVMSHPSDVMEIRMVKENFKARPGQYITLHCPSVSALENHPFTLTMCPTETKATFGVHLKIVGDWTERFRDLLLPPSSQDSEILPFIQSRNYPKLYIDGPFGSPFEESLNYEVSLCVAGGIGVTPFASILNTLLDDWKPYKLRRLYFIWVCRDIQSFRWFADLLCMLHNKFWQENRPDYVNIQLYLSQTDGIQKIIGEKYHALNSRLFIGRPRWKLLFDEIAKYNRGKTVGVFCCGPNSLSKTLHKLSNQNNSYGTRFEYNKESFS
Experiment [10] concerns the target NADPH oxidase 5 (Homo sapiens) (UniProt Q96PH1). Description: NOX5-dependent H2O2 signal modulators, primary screen, NOX inhibitor project, cell-based, HEK293-NOX5, Amplex Red fluorescence (AID 1161). Conditions: HEK293-NOX5, ionomycin, 45 min, higher = more signal.

Chain of NADPH oxidase 2 (Homo sapiens) (P04839 whole entry, looked up): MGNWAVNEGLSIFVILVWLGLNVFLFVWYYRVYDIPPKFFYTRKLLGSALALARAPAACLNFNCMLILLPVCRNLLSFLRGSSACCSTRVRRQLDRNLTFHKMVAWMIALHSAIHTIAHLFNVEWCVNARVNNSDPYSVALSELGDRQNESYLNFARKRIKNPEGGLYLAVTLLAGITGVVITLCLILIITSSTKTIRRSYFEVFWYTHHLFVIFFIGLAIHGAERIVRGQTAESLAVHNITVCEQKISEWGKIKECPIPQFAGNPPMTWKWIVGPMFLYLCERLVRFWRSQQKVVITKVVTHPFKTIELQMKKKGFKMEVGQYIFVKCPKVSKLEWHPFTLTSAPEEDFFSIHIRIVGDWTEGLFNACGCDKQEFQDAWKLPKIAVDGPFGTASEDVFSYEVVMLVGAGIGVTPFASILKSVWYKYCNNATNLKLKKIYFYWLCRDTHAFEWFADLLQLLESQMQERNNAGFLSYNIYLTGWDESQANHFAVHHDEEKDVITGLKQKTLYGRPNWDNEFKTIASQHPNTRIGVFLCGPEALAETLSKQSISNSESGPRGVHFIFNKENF
Chain of NADPH oxidase 5 (Homo sapiens) (Q96PH1 whole entry, looked up): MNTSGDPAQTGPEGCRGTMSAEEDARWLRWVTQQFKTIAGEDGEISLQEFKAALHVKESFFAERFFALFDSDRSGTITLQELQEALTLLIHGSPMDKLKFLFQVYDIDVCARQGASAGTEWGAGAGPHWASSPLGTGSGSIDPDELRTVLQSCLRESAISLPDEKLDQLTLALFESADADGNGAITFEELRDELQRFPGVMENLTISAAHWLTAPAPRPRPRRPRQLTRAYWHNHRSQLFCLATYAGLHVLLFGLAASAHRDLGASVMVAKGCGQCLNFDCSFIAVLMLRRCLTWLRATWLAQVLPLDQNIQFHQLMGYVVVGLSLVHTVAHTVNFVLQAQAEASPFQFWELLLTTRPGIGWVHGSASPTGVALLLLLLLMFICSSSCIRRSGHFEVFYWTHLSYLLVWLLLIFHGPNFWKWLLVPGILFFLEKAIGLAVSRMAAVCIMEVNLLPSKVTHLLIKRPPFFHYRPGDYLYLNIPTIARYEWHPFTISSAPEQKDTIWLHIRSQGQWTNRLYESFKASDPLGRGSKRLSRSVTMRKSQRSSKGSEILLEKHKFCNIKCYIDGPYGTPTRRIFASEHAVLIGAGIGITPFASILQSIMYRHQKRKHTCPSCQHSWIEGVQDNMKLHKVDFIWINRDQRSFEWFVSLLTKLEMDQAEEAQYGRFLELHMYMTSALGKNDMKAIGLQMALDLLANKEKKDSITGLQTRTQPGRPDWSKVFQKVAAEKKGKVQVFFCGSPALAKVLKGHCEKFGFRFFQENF

`C=C[C@@H](C)[C@@H](O)c1ccc(O)c2ccccc12`: the z-score in experiment [1] is -0.433 (inactive) and 0.891 (inactive); in experiment [3] it was 0.837 (inactive) and 2.36 (inactive); in [4], -0.0805 (inactive) and 0.389 (inactive); in experiment [5], -0.718 (inactive) and 0.0336 (inactive); in experiment [6], 0.205 (inactive) and 1.19 (inactive); in [7], -0.565 and 0.273. The z-score was -5.58 (inactive) and -5.73 (inactive) in experiment [8]; -0.616 (inactive) and -1.33 (inactive) in [9]; 1.95 and 1.31 in [10]. The composite z-score in experiment [2] is -0.194 and -0.0851.

In the case of `CC(C)OC(=O)C=C1C[C@@H](c2ccccc2)O[C@@H](c2ccccc2)O1`, the z-score was 0.676 (inactive) and 0.585 (inactive) in experiment [1]; 15.2 (active) and 23.2 (active) in experiment [3]; 1.94 (inactive) and 5.46 (inactive) in experiment [4]; 0.369 (inactive) in experiment [5]; 1.03 (inactive) and 1.37 (inactive) in [6]; -0.104 and -0.0136 in experiment [7]. Further, the z-score in experiment [8] was -0.124 (inactive) and -0.0606 (inactive); in experiment [9], -0.00431 (inactive) and -1.01 (inactive); in experiment [10], -0.39 and -0.392. In experiment [2], the composite z-score is -0.0984 and 0.149.

Regarding `COC(=O)C1=C2N(Cc3ccccc3)C(C)=C(C(=O)OC)[C@@H](c3ccccc3)N2C(=O)[C@](O)(C(=O)OC)C1`, the z-score in experiment [1] was 0.33 (inactive) and -0.579 (inactive); in experiment [3], 1.6 (inactive) and 0.553 (inactive); in [4], 1.02 (inactive) and 0.676 (inactive); in experiment [5], 0.878 (inactive) and -0.159 (inactive); in experiment [6] it was 0.468 (inactive) and 0.318 (inactive); in experiment [7], -0.482 and -0.524. The z-score in experiment [8] was 0.258 (inactive) and 0.184 (inactive); in experiment [9], 0.64 (inactive) and 0.0139 (inactive); in experiment [10], 0.932 and 0.724. In addition, the composite z-score in [2] was -0.0694 and -0.189.

In the case of `COC(=O)C1=C(C)N(Cc2ccccc2)C2=C3C(=O)N(c4ccccc4)C(=O)[C@@H]3[C@@](O)(C(=O)OC)C(=O)N2[C@@H]1c1ccccc1`, the z-score in experiment [1] was 0.417 (inactive) and 0.339 (inactive); in [3], 0.518 (inactive) and 0.516 (inactive); in experiment [4] it was 0.372 (inactive) and -0.427 (inactive); in experiment [5] it was 0.509 (inactive) and 0.736 (inactive); in experiment [6], 0.54 (inactive) and -0.962 (inactive); in [7] it was -0.528 and 1.43. Further, the z-score was -0.0787 (inactive) and 0.333 (inactive) in experiment [8]; -0.0918 (inactive) and 0.833 (inactive) in [9]; -0.244 and 0.251 in [10]. In experiment [2], the composite z-score was 0.0752 and -0.0984.

`C[C@@H](c1ccccc1)N1C(=O)[C@H]2[C@H]3[C@H](O)[C@H](O)CC(=O)[C@@H]3CC[C@H]2C1=O`: the z-score is 0.212 (inactive) in experiment [1]; 0.207 (inactive) in [3]; -1.39 (inactive) in [4]; 0.279 (inactive) in experiment [5]; -1.63 (inactive) in experiment [6]; 0.732 in [7]. Besides, the z-score in [8] was -0.0197 (inactive); in [9], 0.237 (inactive); in [10] it was 0.776. This compound registered a composite z-score in experiment [2] of -0.229.

For the compound `CCOC(=O)[C@H](Cc1ccccc1)NC(=O)CCC1CC(OC(=O)NCc2cccc3ccccc23)CC2(CCCC(COC(=O)NCCCN3CCCC3=O)O2)O1` (stereo not given in full), the z-score is -0.0133 (inactive) in experiment [1]; -0.532 (inactive) in experiment [3]; -0.874 (inactive) in [4]; -2.17 (inactive) in experiment [5]; -0.685 (inactive) in experiment [6]; -0.46 in experiment [7]. Besides, the z-score was 1.09 (inactive) in [8], 0.487 (inactive) in experiment [9] and -0.609 in experiment [10]. Also, the composite z-score in experiment [2] is 0.0371.

Turning to `C=CC[C@H](O)c1ccc(OCCO)cc1`, the z-score in experiment [1] is -0.349 (inactive) and -0.895 (inactive); in experiment [3] it was 0.965 (inactive) and 1.27 (inactive); in [4], 0.396 (inactive) and -0.262 (inactive); in experiment [5], -0.0706 (inactive) and -0.94 (inactive); in [6], 0.475 (inactive) and 0.084 (inactive); in [7], 0.263 and 0.368. Moreover, the z-score in [8] is -0.317 (inactive) and -0.425 (inactive); in [9], -0.103 (inactive) and 0.574 (inactive); in [10], 0.811 and 0.51. The composite z-score in [2] was -0.017 and -0.491.

In the case of `C=CCN(CCCCC)C(=O)C1N(CCCCCCO)C(=O)C2C(C(=O)O)C3C=CC21O3` (stereo not given), the z-score in [1] was -0.559 (inactive) and -0.794 (inactive); in experiment [3], 0.0275 (inactive) and 0.375 (inactive); in [4] it was -0.76 (inactive) and 0.22 (inactive); in experiment [5] it was -0.627 (inactive) and -0.419 (inactive); in [6], -0.33 (inactive) and 0.404 (inactive); in experiment [7] it was -0.539 and -0.626. The z-score in experiment [8] is 1.07 (inactive) and 0.619 (inactive); in [9], -0.208 (inactive) and -0.169 (inactive); in experiment [10], 1.08 and 1.26. In [2], the composite z-score was -0.191 and 0.29.

For the compound `C=CCN(CCCC)C(=O)C1N(CCCCCCO)C(=O)C2C(C(=O)O)C3C=CC21O3` (stereo not given), the z-score in experiment [1] is -0.91 (inactive) and -0.81 (inactive); in experiment [3], 0.153 (inactive) and -0.368 (inactive); in experiment [4], -0.0395 (inactive) and 0.354 (inactive); in experiment [5], -0.661 (inactive) and -0.802 (inactive); in experiment [6], -0.11 (inactive) and -0.0605 (inactive); in experiment [7], -0.686 and -0.762. The z-score in experiment [8] is 0.634 (inactive) and 0.835 (inactive); in experiment [9] it was -0.159 (inactive) and -0.18 (inactive); in [10], 0.75 and 1.01. The composite z-score in [2] is -0.31 and -0.101.

Turning to `CON(C)C(=O)c1nnc2c3ccccc3n(S(=O)(=O)c3ccc(C)cc3)c2n1`, the z-score in experiment [1] was -0.162 (inactive) and 0.162 (inactive); in experiment [3], 1.21 (inactive) and 2.08 (inactive); in [4], 0.0579 (inactive) and 0.454 (inactive); in experiment [5], -0.212 (inactive) and 0.184 (inactive); in [6], -0.096 (inactive) and 0.149 (inactive); in experiment [7], -0.375 and 0.313. The z-score in experiment [8] was 0.442 (inactive) and -1.24 (inactive); in experiment [9] it was 0.882 (inactive) and 0.0607 (inactive); in experiment [10], 0.436 and 0.278. For the same compound, in experiment [2], the composite z-score is -0.262 and -0.368.
